mHtt clearance – compounds clearing mutant huntingtin protein | inhibition, % at 1.5 µM | 47,000 compounds, 0.42% hits | AID 853 | HeLa Exon1htt(103Q)mCFP, aggregate imaging; zero = plate's median compound well;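 active = inhibition of aggregate fluorescence above about 70%, also judged a hit by eye on the cell image, limit read from the data, passing the limit was not always enough; inconclusive = no rule stated for this call; inactive = not judged a hit on image review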;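 also: cells exposed to compound for three days before fixation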
M1 antagonist – antagonists of rat M1 muscarinic receptor; CHO-M1 cells, Fluo-4 calcium, ACh EC80 antagonist mode; active compounds read low; P08482; 64,000 compounds, 3.4% hits; B-score at 10 µM;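 active = calcium fluorescence response, raw or row-and-column corrected B-score, differing from the plate sample mean either way at a set confidence level, mostly lower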
Target sequence (P08482 whole entry, looked up): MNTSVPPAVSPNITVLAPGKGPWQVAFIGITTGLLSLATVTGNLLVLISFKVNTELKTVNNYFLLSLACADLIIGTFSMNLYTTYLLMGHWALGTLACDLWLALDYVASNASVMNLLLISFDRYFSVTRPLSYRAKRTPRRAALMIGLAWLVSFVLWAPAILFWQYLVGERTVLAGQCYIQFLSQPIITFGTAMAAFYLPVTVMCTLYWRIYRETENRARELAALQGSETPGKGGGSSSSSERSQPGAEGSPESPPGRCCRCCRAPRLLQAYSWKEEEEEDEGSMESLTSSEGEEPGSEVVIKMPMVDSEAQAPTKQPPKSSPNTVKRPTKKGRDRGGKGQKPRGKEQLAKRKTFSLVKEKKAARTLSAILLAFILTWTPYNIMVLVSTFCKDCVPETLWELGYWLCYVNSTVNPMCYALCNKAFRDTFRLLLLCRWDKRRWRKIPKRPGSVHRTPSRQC
D1 allo mod – D1 dopamine receptor (human) allosteric modulation; HEK293 D1, CRE-luciferase, dopamine EC30 potentiation; actives deviate in either direction; B-score at 10 µM; 58,000 compounds, 5.9% hits; AID 641;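 active = luminescence count or its row- and column-corrected plate score outside the 99.7% band of the plate's sample wells, on either side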
M1 agonist – M1 muscarinic receptor agonism; B-score at 10 µM; 64,000 compounds, 3% hits; CHO-M1 cells, Fluo-4 calcium fluorescence, agonist mode; active compounds read high;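 active = fluorescence rise, raw or as B-score row- and column-corrected plate score, outside the 99.7% band of its plate's samples, either direction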
M1 antag confirm – M1 muscarinic receptor (rat) antagonism, confirmed; shares compounds with M1 antagonist; CHO-M1 cells, Fluo-4 calcium, ACh EC80 antagonism; active compounds read low; calcium response (max-min fluorescence) at 10 µM; 1,700 compounds, 43% hits;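 active = calcium response below the same-plate mean of wells given acetylcholine alone at its 80%-effect dose, minus 3 SD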;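 also: raw fluorescence intensity difference in arbitrary instrument units and not normalized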
mGluR4 antag – acts on human mGluR4 in M1 antagonist selectivity test | fluorescence response (max-min) at 10 µM | 1,700 compounds, 0.9% hits | shares compounds with M1 antagonist | CHO-mGluR4 calcium flux, Fluo-4 fluorescence, glutamate EC80; active compounds read low;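 active = fluorescence response below the plate's average for near-maximal glutamate wells, less 3 SD of those wells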;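 also: raw unnormalized fluorescence span taken in the window right after glutamate addition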
Starred values were filed as active, the others as inactive; ? = inconclusive; / = no result shown. Only some compounds are listed: those with a hit (about 9.1% of all), similar ones and a draw of the others.

SMILES | mHtt clearance | M1 antagonist | D1 allo mod | M1 agonist | M1 antag confirm | mGluR4 antag
Cn1c(CCN2CCCCC2)nc2cc(NS(=O)(=O)c3ccc(F)cc3)ccc21 | / | -1.82* | -0.593 | -0.522 | 474* | 207
CC1(C)CC(=O)CC(C)(C)N1OC(=O)c1ccncc1 | -2.0 | -0.087 | -0.179 | -0.284 | / | /
O=C(OCCN1CCCCC1)c1cc2ccccc2o1 | / | -2.44* | / | -0.729 | 465 | 238
O=C1CC(Cc2ccccc2)C(=O)N1CCCn1ccnc1 (configuration not stated) | / | -2.78* | 0.403 | 0.551 | 614 | 186
O=C(Nc1ccc2c(c1)OCO2)c1ccc(COc2ccc3c(c2)CCC3)o1 | / | -1.92* | 0.361 | -0.665 | 647 | 232
Cc1c(=O)n(OCc2c(F)cccc2F)c2ccccc2[n+]1[O-] | -233.4 | 0.389 | / | -0.293 | / | /
COC(=O)c1ccc(COc2cccc(OC)c2)o1 | 19.1 | -2.38* | 2.39 | 0.401 | 602 | 264
Cn1c(SCc2nc3ccccc3n2CCO)nc2ccccc21 | / | -2.56* | 0.0178 | -0.585 | 647 | 225
COc1ccc(C(=O)Nc2ccc(Cl)cn2)cc1Cl | -11.6 | -0.441 | -1.87 | 0.515 | / | /
Cc1cc(C)nc(SCC(=O)Oc2ccc3oc(=O)cc(C)c3c2)n1 | / | -2.57* | -0.0301 | -0.309 | 685 | 163
CCN(CC)CCCN(C(=O)c1cccs1)c1nc(-c2ccc(OC)cc2)cs1 | -10.7 | -5.35* | -1.85 | -1.41 | 321* | 237
CN(C)CCCOC(=O)C1c2ccccc2Oc2ccccc21 | / | -12.3* | / | -1.1 | 22.3* | 243
O=C(O)c1cn(-c2ccccc2)nc1C(=O)O | -70.8 | / | / | / | / | /
Cc1ccc2ccc(C3C(=O)c4ccccc4C3=O)nc2c1 | -32.5 | / | / | / | / | /
CCC(=Nc1ccc(Cc2ccncc2)cc1)c1c(O)n(C)c(=O)n(C)c1=O | -52.6 | -2.87* | -0.482 | 7.65 | 548* | 224
Oc1c(CN2CCCCC2)cc(COCc2ccccc2)c2cccnc12 | / | -5.37* | -0.176 | -0.456 | 410* | 272
CCN(CC)CCCNC(=O)c1cc2c(-c3ccc(Cl)cc3)nn(C)c2s1 | -2.8 | -6.6* | -1.79 | 0.0329 | 419 | 220
COc1ccc2nc(NC(=O)c3cnccn3)sc2c1 | / | -2.66* | -4.87* | -1.93 | 616 | 171
O=C(O)c1cn(C2CC2)c2cc(N3CCOCC3)c(F)cc2c1=O | 58.4 | / | / | / | / | /
O=S(=O)(c1cccc(Cl)c1Cl)N1CCCCC1 | / | 0.324 | 0.067 | -0.648 | / | /
CN1CCN(CC(=O)N2c3ccccc3C(=O)Nc3cccnc32)CC1 | / | / | 1.75 | / | / | 209
Cn1c(SCCN2CCCCC2)nnc1-c1ccccc1Br | -37.9 | -2.03* | 0.0681 | 1.03 | 561* | 249
CC1(C)Nc2ccccc2N(CCC(=O)N2CCOCC2)C1=O | -54.1 | 0.285 | 0.552 | -0.791 | / | /
CC1Cn2c(nc3sc4c(c3c2=O)CCC4)N1CCO (configuration not stated) | / | -0.034 | 0.164 | -0.62 | / | /
Cc1ccc(NC(=O)Cn2c(=O)n(Cc3ccco3)c(=N)c3c4c(sc32)COC(C)(C)C4)cc1 | 6.8 | -0.927 | / | -0.0215 | / | /
SMILES | mHtt clearance | M1 antagonist | D1 allo mod | M1 agonist | M1 antag confirm | mGluR4 antag
O=C(Nc1sccc1C(=O)N1CCOCC1)c1cccnc1 | / | -5.07* | -0.419 | -0.138 | 623 | 245
Cc1cc(=O)n(C)c(=O)n1CCCCCN1CCCC1 | / | -1.63* | -1.28 | 0.159 | 660 | 249
CN(C)S(=O)(=O)c1cccc(C(=O)Nc2ccc(Cl)cn2)c1 | / | -3* | / | -0.0952 | 683 | 175
O=S(=O)(c1ccc(Cl)cc1)N1CCC(N2CCCCCC2)CC1 | / | -4.65* | / | 0.522 | 545 | 259
CCc1ccccc1OCCCCN1CCCC1 | / | -4.32* | -3.07* | -0.672 | 517 | 272
Cc1cc(C)n(-c2ccc(C(=O)OCC(=O)N(CC(C)C)C3CCS(=O)(=O)C3)cc2)n1 (configuration not stated) | 16.5 | -2.45* | 0.192 | -1.72 | 595 | 220
COc1ccc(S(=O)(=O)N(C)CC(=O)N2CCN(C)CC2)cc1C | -16.3 | -1.9* | -0.551 | -1.09 | 685 | 226
CN1CCN(C(=O)N2c3ccccc3C=Cc3ccccc32)CC1 | / | -18* | -2.08 | 1.8 | 19.6* | 198
Cn1c(=O)c2c(ncn2CC(=O)N2CCN(c3ccc(F)cc3)CC2)n(C)c1=O | -2.1 | 0.889 | 0.262 | 0.971 | / | /
CC(O)(C#CCN1CCCC1)c1ccccc1 (configuration not stated) | / | -2.27* | -0.29 | -0.934 | 493 | 212
O=C1CC(C2CCCO2)C(=O)N1Cc1ccccc1 (configuration not stated) | / | -0.134 | -0.862 | -0.019 | / | /
CCN(CC)CCOC(=O)C12CC3CC(CC(C3)C1)C2 | / | -16.1* | 0.0343 | -2.47 | 173* | 175
CCOC(=O)c1cc2sccc2n1CC(=O)c1ccc2c(c1)OCCO2 | / | -0.155 | -0.731 | -0.719 | / | /
CC(=O)Nc1cccc(C(=O)NC(C)c2ccc(S(N)(=O)=O)cc2)c1 (configuration not stated) | -4.5 | / | / | / | / | /
CCOc1ccccc1N(C(=O)CNC(=O)c1ccco1)C(C(=O)NC(C)(C)C)c1ccncc1 (configuration not stated) | / | 0.293 | 0.0632 | 0.785 | / | /
c1ccc2c(N3CCCCC3)nc(N3CCCC3)nc2c1 | / | -2.63* | -1.27 | 0.0045 | 493* | 167
O=C(CN1CCN(c2ccccc2)CC1)Nc1ccc(Oc2ccccc2)cc1 | 21.6 | / | / | / | / | /
CCN(CC)CCCNC(=O)c1cc(-c2ccc(Cl)c(Cl)c2)on1 | / | -3.01* | -1.14 | -0.874 | 474* | 176
Cc1ccc(Cn2c(SCCN3CCCCC3)nc3c2c(=O)n(C)c(=O)n3C)cc1 | / | -3.9* | 1.18 | -2.02 | 267* | 247
CCC(=O)Nc1cc(OC)c(NC(=O)c2ccccc2)cc1OC | 20.9 | 0.00879 | / | 0.0722 | / | /
CC1CCN(CCCNC(=O)c2ccc(CSCc3cccc(Cl)c3)o2)CC1 | -64.6 | / | / | / | / | /
O=C(NCCN1CCCCCC1)c1ccc(CS(=O)(=O)c2ccc(Br)cc2)o1 | 38.4 | -3.03* | -0.0626 | -1.19 | 470* | 240
CC(=O)c1cnc(Nc2nc(C)c3cccc(C)c3n2)nc1C | / | -0.344 | / | -0.632 | / | /
COC(=O)C1=CNC=C(C(=O)OC)C1c1ccc(C(=O)OC)cc1 | / | -3.21* | 0.615 | -0.019 | 398* | 220
COc1ccc(S(=O)(=O)NCC(=O)N(CC(=O)NCC2CCCO2)c2c(C)cccc2C)cc1 (configuration not stated) | 1.3 | -0.072 | 0.0312 | 0.26 | / | /
OCCN1CCN(Cc2cccc(Oc3ccc(Cl)cc3)c2)CC1 | 62.8 | -2.87* | -0.745 | -1.05 | 378* | 187
